This is a sample that favours compounds with a hit; in the whole collection about 5.4% have one here.
FMDV inh: High Throughput Screening for Foot and Mouth Disease Virus Antivirals; FMDV antiviral cell-based qHTS; Potency, µM (top dose mostly 57.9 µM), most hits filed as inhibitors; 410,000 tested, 1.2% active; AID 1159524, 2015; calls by dose curve; tested in HEK293T cells; further: read-out not given here; nearly all actives have a fitted effect of over 45% in size
MARV entry inh: qHTS for inhibitors of binding or entry into cells for Marburg Virus; Marburg virus pseudotyped entry inhibition, cell reporter; Potency, µM (top dose mostly 37.8 µM), actives largely listed as inhibitors; 300,000 tested, 1.8% active; AID 540276, 2011; calls by dose curve; tested in HEK293 cells
VACV Venus inh: qHTS for Stage-Specific Inhibitors of Vaccinia Orthopoxvirus: Venus Reporter Primary qHTS | Vaccinia virus Venus reporter expression, fluorescence | Potency, µM (series often up to 36.5 µM), hits mostly inhibitors | 330,000 tested, 0.46% active; calls by dose curve; tested in A549 cells; further: nearly all actives have a fitted effect of over 30% in size
LASV entry inh: qHTS for Inhibitors of binding or entry into cells for Lassa Virus. Lassa virus pseudotype entry inhibition, cell reporter. Potency, µM (highest dose often 37.9 µM), usual class: inhibitors. 300,000 tested, 1.2% active. AID 540256, 2011; calls by dose curve; tested in HEK293 cells; further: nearly all actives have a fitted effect of over 50% in size
VACV mCherry inh: qHTS for Stage-Specific Inhibitors of Vaccinia Orthopoxvirus: mCherry Reporter Primary qHTS | Vaccinia virus mCherry reporter infection, fluorescence | Potency, µM (top dose mostly 36.5 µM), actives largely listed as inhibitors | 310,000 tested, 0.63% active | AID 720579, 2013; calls by dose curve; tested in A549 cells; further: nearly all actives have a fitted effect of over 35% in size
Sm TGR block: qHTS Assay for the Inhibitors of Schistosoma Mansoni Peroxiredoxins; purified TGR, DTNB reduction, TNB absorbance 405 nm; 360,000 tested, 3% active; Schistosoma mansoni thioredoxin glutathione reductase (TGR), Q962Y6; Potency, µM (top dose mostly 114 µM), hits mostly inhibitors; active means well fitted inhibition curve with a large enough effect; inconclusive means small, poorly fitted or top-dose-only effect; inactive means no such curve, though single readings can be large or run the other way; further: nearly all actives have a fitted effect of over 60% in size
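First, TGR (20 nM dispensed) and NADPH were mixed with compound. Second, a 15 min room-temperature incubation followed. Third, further NADPH and then DTNB were added to start the reaction. Finally, TNB absorbance was monitored kinetically.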
A number is an active result; 0 = inactive; ? = inconclusive; - = no result shown.

SMILES	FMDV inh	MARV entry inh	VACV Venus inh	LASV entry inh	VACV mCherry inh	Sm TGR block
Cc1cc(C(=O)CSc2nnc(-c3cccs3)n2Cc2ccccc2)c(C)n1C	0	?	0	0	0	0
CCCCC1CCC(C(=O)N2CC(=O)Nc3ccc(C)cc3C2c2ccc(F)cc2)CC1 (configuration not stated)	0	?	0	?	0	0
COc1cccc(CNc2nc3ccccc3n2CCN2CCCCC2)c1OC	0	11µM	0	?	0	0
CCC(=O)NC(c1ccc(C)cc1)c1ccc2cccnc2c1O (configuration not stated)	0	3.2µM	?	11µM	?	0
CN1C(=O)C(CC(=O)Nc2ccc(F)cc2)N(CCCc2ccccc2)C1=S (configuration not stated)	?	11.2µM	?	?	-	0
Cc1ccc(C)c2[nH]c(=O)c(C(c3nnnn3Cc3ccco3)N3CCc4ccccc4C3)cc12 (configuration not stated)	?	?	0	?	0	14µM
O=c1c2[nH]c3ccc(F)cc3c2nc2n1CCCS2	0	0	0	0	0	0
CCOc1ccc(NC(=O)CN(C)C(=O)C2CC(=O)N(CCc3ccc(OC)c(OC)c3)C2)cc1OCC (configuration not stated)	0	0	0	0	0	-
c1ccc2c(N3CCCCC3)nc(N3CCCCC3)nc2c1	?	0	0	?	0	0
COc1ccc2nc(NN=C(C)c3ccccn3)cc(C)c2c1	0	?	?	?	1µM	-
CC1CCN(C(=O)CSc2ccc(-c3cccc([N+](=O)[O-])c3)nn2)CC1	?	0	0	0	0	0
Oc1ccc(/C(Cc2ccc3ccccc3n2)=N\Nc2ccccc2)c(O)c1	0	?	0	?	0	25µM
O=C1CC(N2CCN(c3ccc(O)cc3)CC2)C(=O)N1Cc1cccs1 (configuration not stated)	0	0	0	?	-	50µM
CC(=O)Nc1ccc(S(=O)(=O)c2ccnc3cc(Cl)ccc23)cc1	32µM	-	?	-	?	-
Cc1noc(/C=C/c2cccs2)c1S(=O)(=O)N1CCC(C(=O)NCc2ccccc2Cl)CC1	0	0	0	0	0	0
COc1ccc(C(=O)N2CCN(c3nc4c(C)c(Cl)ccc4s3)CC2)c(OC)c1	?	-	0	0	0	0
Cc1ccc(S(=O)(=O)N2CCN(C(=O)CSc3ncc(C(F)(F)F)cc3Cl)CC2)cc1	0	?	?	?	-	35.5µM
CCc1ccccc1N(C)C(=O)c1cc2c(=O)oc3ccccc3c2s1	?	0	2.51µM	?	0	0
O=C(COc1ccccc1-c1ccccc1)N/N=C/c1ccncc1	?	?	0	0	0	0
CCc1nc2cc(C(=O)N3CCC[C@H]3CO)cc(NC(=O)c3ccccc3OC)c2n1C	0	-	0	-	0	-
CCOc1ccc(CCNC(=O)Cn2ncc3c([nH]c4ccccc43)c2=O)cc1OCC	0	-	0	0	0	0
CN(C)/N=C/c1ccc(Sc2ccc([N+](=O)[O-])cc2[N+](=O)[O-])o1	?	0	0	?	0	28.2µM
O=[N+]([O-])c1ccccc1NCc1c(O)ccc2ccccc12	0	-	0	-	0	1.78µM
CCOC(=O)C1=C(C)NC(C)=C(C(=O)OCC)C1c1cn(-c2ccccc2)nc1-c1ccco1	0	0	0	0	0	0
COC(=O)c1cc(=O)n(-c2ccc(F)cc2)c(=Nc2ccc(F)cc2)s1	22µM	?	?	0	?	0
SMILES	FMDV inh	MARV entry inh	VACV Venus inh	LASV entry inh	VACV mCherry inh	Sm TGR block
CC(=O)c1cccc(NC(=O)Cn2c(C)c3cnn(-c4ccccc4)c(=O)c3c2C)c1	0	0	0	0	0	?
O=C(COC(=O)c1ccc(-c2ccc([N+](=O)[O-])cc2)o1)NC(=O)NC1CCCCC1	0	0	0	0	0	40µM
COc1cc(OC)c(OC)cc1/C=C/c1cc[n+](C)c2ccccc12	-	-	0	-	0	-
COc1ccc(C2=CC3=C(Br)C(=O)C(C)(OC(=O)C4CCCC4)C(=O)C3=CO2)cc1 (configuration not stated)	0	-	0	-	0	7.08µM
O=C(NCc1ccc(F)cc1)C(=O)NCC(c1cccs1)S(=O)(=O)c1cccs1 (configuration not stated)	?	-	0	0	0	25.1µM
O=C(Nc1nc2c(F)c(F)c(F)cc2s1)c1ccco1	0	?	0	0	0	0
C=CC[C@@H](CC(=O)N[C@@H](CO)Cc1ccccc1)C(=O)N[C@H](COC(=O)[C@@H](CC=C)CC(=O)OC(C)(C)C)Cc1c[nH]c2ccccc12	35.5µM	-	11.2µM	-	?	-
Cn1nc(-c2ccc(Cl)cc2)nc2c(=O)n(C)c(=O)nc1-2	-	0	2µM	-	2µM	?
COc1cc(NC(=O)CCc2nc3cccnc3n2Cc2cccs2)cc(OC)c1OC	?	?	0	0	0	0
COc1ccc(NC(=O)/C(Cl)=C(/Cl)S(=O)Cc2ccccc2)cn1 (configuration not stated)	6.3µM	?	8.9µM	1.6µM	7.1µM	0.32µM
CCOC(=O)c1ccc(N=C2SC(C(=O)Nc3ccccc3)CC(=O)N2C)cc1 (configuration not stated)	0	-	0	0	0	0
Cc1cc(-c2onc(C)c2C(=O)N/N=C/c2ccccc2)no1	0	-	-	-	-	0
Fc1ccc(Nc2ncnc3onc(-c4cccc(Cl)c4)c23)c(F)c1	0	0	0	0	0	0
COc1cc(Cl)c(C)cc1NC(=O)CCCN1C(=O)C(c2ccccc2)Oc2cccnc21 (configuration not stated)	0	-	0	0	0	0
O=c1nc(N/N=C/c2ccccn2)cn[nH]1	0	?	?	3.5µM	4µM	0
CCOc1ccc(NC(=O)CN(C)C(=O)C2CC(=O)N(Cc3ccco3)C2)cc1OCC (configuration not stated)	0	-	-	-	-	45µM
Cc1ccc(C)n1-c1ccc2c(c1)COC2=O	-	0	-	-	-	11.2µM
CN(C)c1ccc(/C=N/NC(=O)c2ccc(Cl)cc2)cc1	-	0	0	0	?	0
COc1ccc(CNC(=O)c2ccc(CN3C(=O)C(C)=C(c4ccc(C)cc4)S3(=O)=O)cc2)cc1	0	-	0	0	0	0
CN1CCN(C(=O)CCN2C(=O)/C(=C/c3cccc(Br)c3)SC2=S)CC1	0	?	0	0	?	0
CCC1CCCCN1C(=O)c1ccc2c(c1)N(Cc1cccc(Cl)c1)C(=O)c1ccccc1S2(=O)=O (configuration not stated)	0	-	0	?	0	0
O=Cc1cccn1-c1ccc2ccccc2c1	0	-	-	-	-	0
O=C(NCC(c1cccs1)N1CCOCC1)c1cn(-c2ccccc2)nc1-c1ccccc1 (configuration not stated)	0	13µM	0	0	0	0
COc1cccc(-n2nnnc2SCC(=O)Nc2ccccc2OC)c1	0	-	-	-	-	0
COc1cc(C(=O)Nc2ccc(-c3cc(C(F)(F)F)nn3-c3ccccc3)cc2)cc(OC)c1OC	0	?	?	?	0	0

Bioassay records (PubChem)
